From PubChem
MEKK2mut PB1 HTS: signal of MEK5 binding to mutant human MEKK2 PB1 domain | percent response, % at 10 µM | bead flow cytometry, Alexa488-MEK5 binding to MEKK2 mutant | hit rate 0.35% among 290,000 | AID 1530; in the data active = percent response above about 24%, passing the limit was not always enough
SKN-1 inh: blocks SKN-1 activity in C. elegans. C. elegans VP596 Pgst-4::GFP/RFP ratio, acrylamide-induced, 24 h. inhibition, % at 21.8 µM. hit rate 0.49% among 360,000. AID 624304;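 active = interference check ratio from 0.5 to 1.5 plus GFP to RFP signal ratio inhibition reaching or exceeding a fixed threshold, cut at about 30% in these data, passing the limit was not always enough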
MEKK3 PB1 HTS: modulators (inhibitors or enhancers) of MEK5 binding to human MEKK3 PB1 domain. binding response (% of control), % at 10 µM. hit rate 1.4% among 290,000. Q99759. bead-based flow cytometry, Alexa488-MEK5 binding to MEKK3; actives lie on both sides; 0 = blocked by unlabeled MEK5, 100 = vehicle. AID 1529;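 active = binding response more than 3 SD above or below the average of its plate-row segment, actives on both sides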;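 also: Alexa488 bead fluorescence after subtracting the streptavidin-only scavenger bead signal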
Target sequence (Q99759 whole entry, looked up, the tested form may be a part): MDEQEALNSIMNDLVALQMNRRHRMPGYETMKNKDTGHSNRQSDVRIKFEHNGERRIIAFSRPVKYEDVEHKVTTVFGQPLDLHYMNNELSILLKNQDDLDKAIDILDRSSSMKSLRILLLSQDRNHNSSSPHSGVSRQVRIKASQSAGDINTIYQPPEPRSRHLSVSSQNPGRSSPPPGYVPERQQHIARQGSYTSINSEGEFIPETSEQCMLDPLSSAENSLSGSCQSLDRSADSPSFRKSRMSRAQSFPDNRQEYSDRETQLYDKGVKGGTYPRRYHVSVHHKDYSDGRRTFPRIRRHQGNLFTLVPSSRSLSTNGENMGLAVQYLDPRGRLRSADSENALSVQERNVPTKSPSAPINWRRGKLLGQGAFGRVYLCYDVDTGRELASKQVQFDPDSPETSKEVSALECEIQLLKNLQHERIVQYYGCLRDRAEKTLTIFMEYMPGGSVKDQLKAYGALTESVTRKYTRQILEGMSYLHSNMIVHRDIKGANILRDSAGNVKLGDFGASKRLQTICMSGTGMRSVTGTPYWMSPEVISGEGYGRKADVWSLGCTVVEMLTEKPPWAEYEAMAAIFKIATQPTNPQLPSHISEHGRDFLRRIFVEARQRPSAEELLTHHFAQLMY
MEKK2wt PB1 HTS: raises or lowers MEK5 binding to wildtype human MEKK2 PB1 domain. hit rate 1.1% among 290,000. Q9Y2U5. binding response (% of control), % at 10 µM. bead flow cytometry, Alexa488-MEK5 binding to MEKK2 WT; actives lie on both sides; in the data active = binding response below about 67% or above about 130%
CendR NRP1 mod: alters CendR peptide binding to human NRP-1 | O14786 | FAM-RPARPAR peptide binding to NRP-1, fluorescence polarization | inhibition, % at 25 µM | hit rate 0.85% among 360,000 | AID 602438;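 active = inhibition or corrected inhibition above about 18%, plus a signal ratio from 0.5 to 1.5, limit read from the data, passing the limit was not always enough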
Large screens that a line does not name were inactive; [ ] = another dose, or the depositor's remark. Compounds with a hit are over-represented: about 3.2% of the library has one in this group of screens.

COC(=O)c1ccc(S(=O)(=O)N2CCCCCC2)cc1	SKN-1 inh 35
Cc1ccc(-n2[nH]c(C)c(C=Nc3ccc4[nH]c(=O)[nH]c4c3)c2=O)cc1	CendR NRP1 mod 30
COc1cccc(-c2nnc(-c3ccc(C(F)(F)F)cc3)o2)c1	none
CCNC(=O)COC(=O)CNC(=O)c1cc(Cl)cc([N+](=O)[O-])c1	none
CCCCOc1ccc(S(=O)(=O)N2CCN(C)CC2)cc1	CendR NRP1 mod 26.1 (no result: MEKK2mut PB1 HTS, MEKK3 PB1 HTS, MEKK2wt PB1 HTS)
COc1ccccc1C(=O)N1CCCC(C)(C(=O)NS(=O)(=O)C2CC2)C1 (stereo not drawn)	none (no result: MEKK2mut PB1 HTS, MEKK3 PB1 HTS, MEKK2wt PB1 HTS)
COc1ccc(-c2nnc(SCc3csc(N)n3)n2C)cc1	none
C[C@@H]1CN([C@@H](C)CO)C(=O)CCCn2nncc2CO[C@@H]1CN(C)S(=O)(=O)c1cn(C)cn1	none (no result: MEKK2mut PB1 HTS, MEKK3 PB1 HTS, MEKK2wt PB1 HTS)
Clc1ccc(-c2nc3ncccn3c2Nc2ccc3c(c2)OCO3)cc1	none
COc1cccc(C2=NN(C(C)=O)C(c3cccs3)C2)c1 (stereo not drawn)	SKN-1 inh 36
O=c1[nH]cnc2c1sc(=S)n2-c1ccccc1	none
O=C(NC1(Cc2ccccc2)CCN(CCCc2ccccc2)C1=O)c1ccccc1 (stereo not drawn)	none (no result: MEKK2mut PB1 HTS, MEKK3 PB1 HTS, MEKK2wt PB1 HTS)
Oc1c(Br)cc(Br)cc1C=Nc1ccc2c(c1)OCCO2	none
O=c1[nH]c(/C=C/c2cccc3ccccc23)nc2ccccc12	none
Cc1[nH]n(-c2cccc3ccccc23)c(=O)c1C=Nc1ccc2[nH]c(=O)[nH]c2c1	SKN-1 inh 41
CC(=O)Nc1ccc(SC[C@H](Cc2ccccc2)N2CCN(CCc3ccccc3)CCC2=O)cc1	CendR NRP1 mod 25.3
CCc1ccc(N(CC(=O)Nc2ccccc2C(=O)N2CCOCC2)S(C)(=O)=O)cc1	none
CCCCOc1ccc(S(=O)(=O)N2CCCCCC2)cc1	none
COc1cccc(-c2cc(C(=O)Nc3nc4ccccc4s3)c3ccccc3n2)c1	SKN-1 inh 46.3
CCN1CCN(c2nc3c(c(=O)[nH]c(=O)n3C)n2Cc2ccccc2F)CC1	CendR NRP1 mod 30
O=C(CSc1nnc(-c2cccnc2)s1)Nc1ccnc2ccccc12	none
CC(OC(=O)COc1ccc(C#N)cc1)C(=O)Nc1ccc(Cl)cn1 (stereo not drawn)	none (no result: MEKK2mut PB1 HTS, MEKK3 PB1 HTS, MEKK2wt PB1 HTS)
CN1CCS/C1=C\C=C1/SC(=S)N(CC(=O)O)C1=O	none
COc1ccc(C2CC(c3ccccc3)=NN2C(=O)c2cccs2)cc1 (stereo not drawn)	SKN-1 inh 37
Cc1nn(C(=O)CCC(=O)NCc2cccc(F)c2)c2ccccc12	SKN-1 inh 34.5
CC(C)OC(=O)CSc1nc2cc3c(cc2cc1C#N)OCO3	SKN-1 inh 33.8
OCC1OC(n2cnc3c(SCc4ccccc4)nc(F)nc32)C(O)C1O (stereo not drawn)	none (no result: MEKK2mut PB1 HTS, MEKK3 PB1 HTS, MEKK2wt PB1 HTS)
COc1ccc(/C=C/C(=O)c2ccc(O)cc2)cc1CN1CCOCC1	none
CCOc1ccc(S(=O)(=O)N2CCN(C(=O)c3sccc3C)CC2)cc1	CendR NRP1 mod 27.4
C=CCN1C(c2ccccc2)=CS/C1=C(\C#N)c1nnc2n1CCCCC2	none
C=CC[C@H](CC(=O)N(CCO)Cc1ccccc1)C(=O)N[C@H](COC(=O)[C@@H](CC=C)Cc1ccc(F)cc1)Cc1ccccc1	none (no result: MEKK2mut PB1 HTS, MEKK3 PB1 HTS, MEKK2wt PB1 HTS)
CC(C)CCn1c(Oc2ccc(Cl)cc2)nc2c1c(=O)n(C)c(=O)n2C	CendR NRP1 mod 26.2
COc1ccccc1Cc1c(-c2ccc(C#N)cc2)nc2c3ccccc3ccn12	none (no result: MEKK2mut PB1 HTS, MEKK3 PB1 HTS, MEKK2wt PB1 HTS)
CCOC(=O)N1CCN(C(=O)COC(=O)C2CCN(S(=O)(=O)c3c(Cl)cccc3Cl)CC2)CC1	none (no result: MEKK2mut PB1 HTS, MEKK3 PB1 HTS, MEKK2wt PB1 HTS)
COCOCCn1cc(CN2CCS(=O)(=O)N(Cc3ccc(-c4ccc(OC)c(OC)c4)cc3)C(C)C2=O)nn1 (stereo not drawn)	none (no result: MEKK2mut PB1 HTS, MEKK3 PB1 HTS, MEKK2wt PB1 HTS)
CC(=O)Nc1ccc(S(=O)(=O)N(C)c2ccc(OCCOc3ccccc3F)cc2)cc1	none (no result: MEKK2mut PB1 HTS, MEKK3 PB1 HTS, MEKK2wt PB1 HTS)
CN1CCCC(OC(=O)c2cccc(Cl)c2)C1 (stereo not drawn)	CendR NRP1 mod 30
COc1ccc2c(C(=O)CN3CCN(c4ccccc4)CC3)c[nH]c2c1	MEKK2mut PB1 HTS 67, MEKK2wt PB1 HTS 33
O=c1c2ccccc2sc2ccccc12	SKN-1 inh 43.4 (no result: MEKK2mut PB1 HTS, MEKK3 PB1 HTS, MEKK2wt PB1 HTS)
Cc1ccc([C@H]2N[C@]3(CCCN(Cc4ccc(F)cc4)C3=O)[C@H]3C(=O)N(C)C(=O)[C@@H]23)cc1	none (no result: MEKK2mut PB1 HTS, MEKK3 PB1 HTS, MEKK2wt PB1 HTS)
Cc1cc(=O)n2nc(N3CCCC(C(=O)N4CCOCC4)C3)sc2n1 (stereo not drawn)	CendR NRP1 mod 44.4
Cc1cc(=O)[nH]c(SCC(=O)NCC2CCCO2)n1 (stereo not drawn)	none
Brc1ccc(/C=N/Nc2ccccn2)cc1	none
COc1ccccc1CNC(=O)C1CCN(C(=O)N(C)C)CC1	SKN-1 inh 35.4
COc1ccccc1C1CC(c2cccc(NS(C)(=O)=O)c2)=NN1S(=O)(=O)c1ccccc1 (stereo not drawn)	SKN-1 inh 37
O=C(Nc1ccc(F)cc1)C(c1ccnc2ccccc12)N1CCN(c2cccc(C(F)(F)F)n2)CC1 (stereo not drawn)	none (no result: MEKK2mut PB1 HTS, MEKK3 PB1 HTS, MEKK2wt PB1 HTS)
COc1ccccc1/C=N/NC(=O)CNC(=O)c1ccc(S(=O)(=O)N2CCCC2)cc1	none
COc1cc(S(=O)(=O)n2cnc(C)c2)ccc1Cl	none
Brc1ccc(-c2csc(N/N=C/c3ccco3)n2)cc1	SKN-1 inh 65
COc1ccccc1N=Nc1nc(-c2ccccc2)c(-c2ccccc2)[nH]1	SKN-1 inh 36.5
COc1ccc(CN(C)S(=O)(=O)c2c(C)noc2C)cc1OC	none (no result: MEKK2mut PB1 HTS, MEKK3 PB1 HTS, MEKK2wt PB1 HTS)
COc1cccc(C(c2sc3ncnn3c2O)N2CC(C)OC(C)C2)c1 (stereo not drawn)	SKN-1 inh 35
O=C(O)c1ccccc1OCC1CCCO1 (stereo not drawn)	none
COc1cc(CCC(=O)OCC(=O)Nc2cc(S(=O)(=O)N3CCOCC3)ccc2Cl)cc(OC)c1OC	none (no result: MEKK2mut PB1 HTS, MEKK3 PB1 HTS, MEKK2wt PB1 HTS)
CCCCCNC(=O)c1[nH]c(C(F)(F)F)nc1-c1ccccc1	none (no result: MEKK2mut PB1 HTS, MEKK3 PB1 HTS, MEKK2wt PB1 HTS)
COc1ccc(C(=O)C2CCCN(Cc3cn[nH]c3-c3ccccc3)C2)cc1OC (stereo not drawn)	none
Cc1ccc2c(c1)C1CN(C)CCC1N2C(=O)COc1ccc(N(C)S(=O)(=O)c2cccs2)cc1 (stereo not drawn)	none
CCOc1cc(C(c2c(C)[nH][nH]c2=O)c2c(C)[nH][nH]c2=O)ccc1OS(=O)(=O)c1ccc(C)cc1	SKN-1 inh 46.3
O=C(c1cccc(F)c1)N1CCN(c2cccc(C(F)(F)F)c2)CC1	SKN-1 inh 38.6
O=C(NNc1c2ccccc2nc2ccccc12)c1ccc(Cl)cc1	SKN-1 inh 41
Cc1ccsc1C(=O)OCC(=O)NC1CCCC1	CendR NRP1 mod 21.2 (no result: MEKK2mut PB1 HTS, MEKK3 PB1 HTS, MEKK2wt PB1 HTS)
CN(C(=O)c1ccc(NC(=O)Cc2cccc(NC(=O)C3CCCN(C(=O)C4CCCC4)C3)c2)cc1)C1CCCC1 (stereo not drawn)	none (no result: MEKK2mut PB1 HTS, MEKK3 PB1 HTS, MEKK2wt PB1 HTS)
COc1ccc(N2CCN(Cc3nc(N)nc(Nc4ccc(C)c(Cl)c4)n3)CC2)cc1	SKN-1 inh 36.0
O=c1c2ccccc2ccc2ccccc12	SKN-1 inh 35.5 (no result: MEKK2mut PB1 HTS, MEKK3 PB1 HTS, MEKK2wt PB1 HTS)
O=C(COc1ccccc1)Nc1ccc(-c2ccc(N3CCOCC3)nn2)cc1	CendR NRP1 mod 21.7 (no result: MEKK2mut PB1 HTS, MEKK3 PB1 HTS, MEKK2wt PB1 HTS)
CCn1c(=O)c(C(=O)CN(C)CC(=O)Nc2cccc(F)c2)c(N)n(Cc2ccccc2)c1=O	none (no result: MEKK2mut PB1 HTS, MEKK3 PB1 HTS, MEKK2wt PB1 HTS)
